The values below come from ChEMBL document CHEMBL3433997, “St. Jude Leishmania screening dataset” (2016).

Common to all, as to format: functional
Test [1] deals with Solute carrier family 2, facilitated glucose transporter member 1 (Homo sapiens) (UniProt P11166). In words: ST_JUDE_LEISH: Cytotoxicity at 2uM final concentration against transgenic Leishmania Mexicana promastigotes LmGLUT1 that are glucose transport deficient and complemented with the human glucose transporter GLUT1. Activity is measured by DNA content using SYBR green in vitro.
Sequence of Solute carrier family 2, facilitated glucose transporter member 1 (Homo sapiens) (P11166 whole entry): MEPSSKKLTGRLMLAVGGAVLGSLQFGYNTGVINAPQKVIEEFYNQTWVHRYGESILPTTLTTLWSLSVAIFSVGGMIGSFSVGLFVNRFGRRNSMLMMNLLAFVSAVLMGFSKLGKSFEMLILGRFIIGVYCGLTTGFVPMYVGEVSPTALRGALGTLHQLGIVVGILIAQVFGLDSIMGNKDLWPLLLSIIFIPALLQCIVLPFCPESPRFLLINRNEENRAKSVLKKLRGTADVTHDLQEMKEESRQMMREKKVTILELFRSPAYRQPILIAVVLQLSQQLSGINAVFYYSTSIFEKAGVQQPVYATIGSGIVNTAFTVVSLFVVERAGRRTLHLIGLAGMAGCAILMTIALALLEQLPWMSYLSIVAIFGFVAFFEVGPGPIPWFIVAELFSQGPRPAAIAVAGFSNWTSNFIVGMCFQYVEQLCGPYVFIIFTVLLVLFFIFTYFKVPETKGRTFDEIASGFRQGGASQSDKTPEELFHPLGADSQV

Test [2] deals with Hexose transporter 1 (Plasmodium falciparum) (UniProt O97467). Description: ST_JUDE_LEISH: Cytotoxicity at 2uM final concentration against transgenic Leishmania Mexicana promastigotes LmPfHT that are glucose transport deficient and complemented with the Plasmodium falciparum hexose transporter. Activity is measured by DNA content using SYBR green in vitro.
Test [3] addresses Glucose transporter (Leishmania mexicana) (UniProt O61059). In words: ST_JUDE_LEISH: Cytotoxicity at 2uM final concentration against transgenic Leishmania Mexicana promastigotes LmGT2 that are glucose transport deficient and complemented with the L. Mexicana glucose transporter 2. Activity is measured by DNA content using SYBR green in vitro.

In the case of `CCOC(=O)c1c(NC(NC(=O)c2ccc(C(C)(C)C)cc2)C(Cl)(Cl)Cl)sc2c1CCCC2` (stereo not given), the inhibition in test [1] came to 10.5%; in test [2], 8.72%; in test [3] it was 9.68%.
For `O=C(NCCc1cccc(Cl)c1Cl)c1ccc(N2CCN(c3ccncc3)CC2)nc1` the same measures were 38.6%, 16.9% and 21.8%.
Regarding `CCN1CCC(N(Cc2ccc(-c3ccc(C(F)(F)F)cc3)cc2)C(=O)Cn2c(CCc3cccc(F)c3F)cc(=O)c3ccccc32)CC1`, the inhibition in test [1] is -0.63%; in test [2], -0.01%; in test [3], -2.06%.
`COc1ccc2nc(-c3ccccc3)cc(NCCCNc3cc(-c4ccccc4)nc4ccc(OC)cc34)c2c1`: the inhibition in test [1] stood at 3.06%; in test [2] it was 2.6%; in test [3], 0.67%.
`CC(C)CNCc1ccc(-c2cccc(-c3nc4ccccc4[nH]3)c2)cc1`: the figures for the inhibition in test [1], in test [2] and in test [3] were 1.31%, 9.2% and 0.1%, respectively.
On to `CCNC(C)(C)CN(Cc1ccc(-c2ccc(C(F)(F)F)cc2)cc1)C(=O)Cn1c(CCc2cccc(F)c2F)nc(=O)c2ccccc21`, for which the inhibition in test [1] was 3.91%; in test [2], 3.3%; in test [3] it was 2.34%.
`CCOC(=O)N(C)/N=C/[C@H](CCc1ccccc1)NC(=O)[C@H](CC(C)C)NC(=O)c1cc2cccc(OC)c2o1`: the figures for the inhibition in test [1], in test [2] and in test [3] were 5.68%, 3.47% and 5.24%, respectively.
Regarding `CN1CCN(CCCN(Cc2cccc(-c3ccc(CNCCc4ccccc4)cc3)c2)C(=O)c2cccs2)CC1`, the values for the inhibition in test [1], in test [2] and in test [3] were 4.14%, 4.22% and 3.91%, respectively.
For `COc1ccc(-c2ccc(NC(=O)c3ccc(C#N)cc3)c(F)c2)cc1CN(C)CCN(C)C` the same measures were 0.85%, -0.56% and 0.45%.
For `O=C(Nc1ccc(Cl)cc1)Nc1nc2cc([N+](=O)[O-])ccc2[nH]1`, the inhibition in test [1] was 0.18%; in test [2] it was 0.01%; in test [3], 0.02%.
With `Cc1cc(F)ccc1Nc1nc(N(C)c2ccccc2)c2cccc(O)c2n1`, the figures for the inhibition in test [1], in test [2] and in test [3] were 12.3%, 9.06% and 1.82%, respectively.
With `COc1ccc(-c2ccc([N+](=O)[O-])cc2C(=O)NCC(C)Oc2ccc(C(F)(F)F)cc2)cc1` (stereo not given), the results for the inhibition in test [1], in test [2] and in test [3] were -0.75%, -1.3% and -3.99%, respectively.
As for `CCCCCCOc1ccc2ccccc2c1CNCCCCCCNCc1c(OCCCCCC)ccc2ccccc12`, the inhibition in test [1] was 16.8%; in test [2], 21.5%; in test [3] it was 7.86%.
`C=CCOc1cc(Cc2cnc(N)nc2N)cc(OC)c1OC`: the inhibition in test [1] was 1.5%; in test [2], -3.15%; in test [3] it was -1.97%.
With `CN(C)CCNCc1nc(-c2ccc3c(Nc4ccc(Cl)cc4F)ccnc3c2)cs1`, the figures for the inhibition in test [1], in test [2] and in test [3] were 9.87%, 8.58% and 10.1%, respectively.
Take `CCc1cn2c3c(cc(C(=O)N[C@@H](Cc4ccccc4)[C@H](O)CNC4CCOCC4)cc13)N(C)S(=O)(=O)C2`: the inhibition in test [1] is 0.25%; in test [2], 1.65%; in test [3] it was -0.23%.
Turning to `COc1ccc2nccc([C@@H](O)CN3CCC(NCCOc4cc(F)cc(F)c4)CC3)c2c1`, the values for the inhibition in test [1], in test [2] and in test [3] were 9.84%, 19.3% and 4.32%, respectively.
For `COc1ccc(Cl)cc1N1CCN(CCCNC(=O)c2ccc(-c3nc4cnccc4[nH]3)c(Br)c2)CC1` the same measures were 0.19%, -0.19% and -0.85%.
For `CC(C)c1ccc(O)cc1Nc1ccnc2ccc(C(F)(F)F)cc12`, the inhibition in test [1] is 1.29%; in test [2], -0.72%; in test [3] it was -0.66%.
For `COc1cccc(Nc2nc(NCCO)c3ccccc3n2)c1`, the results for the inhibition in test [1], in test [2] and in test [3] were 14.8%, 15% and 5.17%, respectively.
For `CC(=O)Nc1ccc2[nH]cc(C3CCN(CC4CCC(NC(=O)/C=C/c5ccc(Cl)c(Cl)c5)CC4)CC3)c2n1` (stereo not given) the same measures were -0.73%, 0.9% and -2.32%.
For the molecule `CN(C)CCN(C)C(=O)c1cc(-c2ccncc2)c(-c2ccc(Cl)c(O)c2)o1`, the inhibition in test [1] was 8.43%; in test [2] it was 8.13%; in test [3] it was 6.77%.
In the case of `O=C(Nc1ccc(Br)cc1)N(CCN1CCOCC1)CC(O)COCc1ccc(Cl)c(Cl)c1` (stereo not given), the inhibition was 2.07% in test [1], 1.38% in test [2] and -5.49% in test [3].
Consider `Nc1nccc2ccc(-c3cccc(O)c3)cc12`, for which the results for the inhibition in test [1], in test [2] and in test [3] were 7.38%, 6.21% and 4.01%, respectively.
Take `CC(C)COc1ccc(Cl)cc1Cc1nc(-c2nc3ccc(N4CCN(C)CC4)nc3[nH]2)cs1`: the inhibition in test [1] is -3.46%; in test [2], 1.5%; in test [3], 3.9%.
In the case of `Cc1ccc(Nc2nccc(NCC(O)c3cccc(F)c3)n2)cc1` (stereo not given), the inhibition is 0.93% in test [1], 1.15% in test [2] and -0.59% in test [3].
As for `CCn1cc(C(=O)O)c(=O)c2cc(F)c(N3CCN(S(=O)(=O)c4ccc(N)cc4)CC3)cc21`, the figures for the inhibition in test [1], in test [2] and in test [3] were 0.77%, 0.41% and -4%, respectively.
For `NC(=O)c1sc(-n2cnc3ccc(C(=O)NCCN4CCOCC4)cc32)cc1OCc1ccccc1C(F)(F)F` the same measures were 0.72%, -0.6% and -0.32%.
For `COc1ccc(N2CCN(CCCCNC(=O)c3ccc(NC(=O)c4ccc(Cl)cc4)cc3)CC2)c(C)c1`, the inhibition in test [1] amounted to 10.4%; in test [2], 8.02%; in test [3], 9.07%.
Consider `NCCCNc1nc(Nc2ccc(C(F)(F)F)cc2F)c2c(=O)[nH]ccc2n1`, for which the inhibition amounted to 3.4% in test [1], 3.63% in test [2] and 0.74% in test [3].
For `CCN1CCC(N(Cc2ccc(-c3ccc(C(F)(F)F)cc3)cc2)C(=O)Cn2c(CCc3cccc(F)c3F)cc(=O)c3cn(C)nc32)CC1` the same measures were -2.3%, 1.08% and 0.21%.
`COc1ccccc1CNC(=O)c1cc(C2CC2)nc2c1cnn2C(C)C`: the inhibition in test [1] was determined as 15.2%; in test [2], 11.5%; in test [3], 8.12%.
For the molecule `CC(C)NCC(O)COc1ccc(Cc2ccc(OCC(O)CNC(C)C)cc2)cc1` (stereo not given), the inhibition in test [1] is -0.23%; in test [2] it was 0.19%; in test [3] it was -0.55%.
Regarding `O=C(NCCCCN1CCC(c2cccc3ccccc23)CC1)c1ccc(NC(=O)c2ccc(Cl)cc2)cc1`, the inhibition in test [1] is 1.07%; in test [2], 0.25%; in test [3], 0.68%.
`COc1ccc(O)c(Cc2cnc3nc(N)nc(N)c3c2C)c1`: the inhibition was 12.3% in test [1], 11.2% in test [2] and 11.4% in test [3].
